Consider 104 compounds from PubChem BioAssay AID1240 (Sanford-Burnham Center for Chemical Genomics, 2008).

The structures appear in SMILES notation. Screen size: about 50,000 compounds; about 800 (1.6%) showed an effect of 50% or more. The sample as a whole holds a higher share of strong results than the screen did.

Bcl-2-like protein 10 (Homo sapiens), sequence (Q9HD36 whole entry, looked up): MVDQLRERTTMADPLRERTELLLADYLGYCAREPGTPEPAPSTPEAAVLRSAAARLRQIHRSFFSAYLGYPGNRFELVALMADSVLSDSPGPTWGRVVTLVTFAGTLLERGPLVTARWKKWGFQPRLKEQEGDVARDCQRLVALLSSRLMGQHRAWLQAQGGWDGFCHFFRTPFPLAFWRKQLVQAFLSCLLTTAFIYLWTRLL

This assay concerns the target Bcl-2-like protein 10 (Homo sapiens) (UniProt Q9HD36). In words: Phenotype converters, Bcl-B/TR3 peptide binding displacement, primary biochemical FP (AID 1240).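 Further: 0% = Bcl-B with tracer peptide and DMSO and 100% = tracer peptide lacking Bcl-B.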 The conditions noted are these: GST-Bcl-B / FITC-TR3 peptide fluorescence polarization; stronger effect = higher value; compound at 3.75 mg/L. On the technique in general: In fluorescence polarisation assays a small probe gives low polarisation when free and higher when bound to something large.
For the compound `N#C/C(=C\c1c[nH]c2ccccc12)C(=O)Nc1ccc(F)cc1`, the displacement stood at 15.3%. The value for `O=C(/C=C/c1cccc([N+](=O)[O-])c1)Nc1ccc(-c2nc3ncccc3o2)cc1` was 45.3%; that for `O=C1c2ccc3c4c(ccc(c24)C(=O)N1Cc1ccco1)CC3` was 9.5%. As to `COc1ccc(/C=C2\SC(=Nc3ccc(O)cc3)NC2=O)cc1OC`, the displacement is -6.3%.

Take `c1ccc(-n2ncnc2-c2ccc3c(c2)OCO3)cc1`: the displacement was 4.4%. The value for `Cc1ccc(Nc2ccc([N+](=O)[O-])c3nonc23)cc1` was -2.1%; that for `COc1ccc(N)cc1-n1c(C)ccc1C` was 42.5%; that for `CCc1cc(C)cc(OCCn2cc(/C=C3/SC(=S)N(C)C3=O)c3ccccc32)c1` was 123%. The value for `COc1ccc(-c2ccc(/C=C/c3cc(C(F)(F)F)[nH]c(=O)n3)o2)c([N+](=O)[O-])c1` was 78.8%; that for `O=C1c2ccccc2C(=O)c2c(NC3CCCCC3)cccc21` was -2.9%; that for `COc1cccc(N=Cc2c(O)n(-c3cc(OC)ccc3OC)c(=O)[nH]c2=O)c1` was -2%. For the compound `O=C1C=CC(=O)N1c1ccc(Cl)cc1[N+](=O)[O-]`, the displacement turned out to be -9%. The value for `COc1cccc(/C=C2/N=C(c3ccc(NC(C)=O)cc3)OC2=O)c1` was 33.2%; that for `O=C(c1ccc([N+](=O)[O-])cc1)N1CCN(c2nc(-c3ccccc3)c3cc(Cl)ccc3n2)CC1` was 17.5%. The value for `O=c1sc2ccccc2c(N2CCN(c3ccccc3)CC2)c1[N+](=O)[O-]` was -11.1%; that for `CC(=O)c1cccc(NC(=O)c2ccc(-c3ccc(Cl)cc3Cl)o2)c1` was -4.6%. With `CCOc1cc(/C=C2\SC(=S)NC2=O)ccc1OCc1c(C)no[n+]1[O-]` the figure was 117%; with `Cc1cc(Br)cc2c1NC(=O)C21OCCO1`, -4.3%; with `COc1ccccc1-c1coc2cc(OC(=O)c3ccc(Cl)cc3Cl)ccc2c1=O`, 63.9%.

With `COc1cccc(C2C(C(=O)Nc3ccccc3)=C(C)N=c3s/c(=C\c4ccc(N(C)C)cc4)c(=O)n32)c1` (centres undefined), the displacement came to 73.6%. The value for `CCOc1cccc(-c2cc(C(=O)N3CCCCCC3)c3ccccc3n2)c1` was -10.2%; that for `Cc1ccc(N2CCCCC2)c2c1C(=O)c1ccccc1C2=O` was 1.1%; that for `COc1cccc2cc(-c3nc(-c4ccc(Cl)c(Cl)c4)cs3)c(=O)oc12` was 0.1%. With `COCCNCCOc1c(C)cc(Cl)cc1C` the figure was 7.2%. With `Cc1ccc(C(=O)COc2cc(OCC(=O)c3ccc(C)cc3)c3c(C)cc(=O)oc3c2)cc1` the figure was 10%; with `CCOc1ccccc1C=Nc1ccccc1C(=O)Nc1ccccc1`, -7.9%. As to `CCc1cc(C)cc(OCCn2cc(C=C3C(=O)NC(=S)NC3=O)c3ccccc32)c1`, the displacement is 14.7%. The value for `Oc1ccc(Br)cc1CN1CCN(Cc2c[nH]c3ccccc23)CC1` was -2.7%; that for `CCOC(=O)CNC1CC(C)(C)NC(C)(C)C1` was -1.2%. `CCOc1ccc(/C=C2\SC(=S)N(CCC(=O)N3CCN(C)CC3)C2=O)cc1`: the displacement is 1.2%. The value for `Cc1ccc(/C(O)=C/c2nc3ccccc3oc2=O)o1` was 116%; that for `Cc1ccc(-c2ccc(C(=O)Nc3cccnc3)o2)cc1Cl` was 5.6%. With `COc1ccc(Cl)cc1C(=O)N(Cc1ccccc1)C(C)C` the figure was 11.9%; with `O=C1NC(=Nc2ccc(F)cc2)S/C1=C\c1ccco1`, 32.8%.

For `C=CCc1ccccc1OCCn1cc(C=C2C(=O)NC(=O)NC2=O)c2ccccc21`, the displacement turned out to be -6.7%. With `COc1ccc(-c2nc3ccccc3o2)cc1NC(=O)c1ccc(Br)o1` the figure was 63%; with `Cc1ccc(-c2ccc(C=C3C(=O)NC(=O)NC3=O)o2)c([N+](=O)[O-])c1`, 1.3%. The value for `N#C/C(=C\c1ccc(-c2ccc(Br)cc2)o1)C(N)=O` was 4.6%; that for `COc1ccc(C2CC(c3ccc(F)cc3)=NN2c2ccccc2F)cc1OC` (centres undefined) was -4.3%; that for `Cc1cccc(OCC(=O)NC(C)c2ccccc2)c1` (centres undefined) was -5.2%.

Consider `CC(C)CN1C(=O)/C(=C/c2ccccc2F)SC1=S`, for which the displacement is 10.4%. The value for `CC1=Nc2ccccc2/C1=C\c1c(O)n(-c2ccccc2)c(=O)[nH]c1=O` was -3.1%. The value for `CCOC(=O)C1=C(O)/C(=C\c2ccc(OC)cc2)N=C1C` was 4.4%. Consider `C=C(C)CSc1nc2sc3c(c2c(=O)n1CC(=C)C)CC(C)(C)OC3`, for which the displacement was -10.4%. As to `CC(C)CCn1c(=O)[nH]c2ccccc21`, the displacement amounted to 10.2%. With `COc1ccc(C(=O)NNC2=Nc3cccc4cccc2c34)cc1` the figure was -17.1%.

`CCOc1ccc(Br)cc1/C=C(\C#N)c1nc2ccc(C)cc2[nH]1`: the displacement stood at 72.9%. As for `CCN(CC)c1ccc(/C=C2\C(=O)NC(=O)N(c3ccc(Br)c(C)c3)C2=O)o1`, the displacement was 42.6%. `CCOc1cc(OCC)cc(C(=O)Nc2ccc(-c3nc4ncccc4o3)cc2)c1`: the displacement was 0.6%. For `CCOC(=O)C12CC3CC(CC(C3)C1)C2`, the displacement worked out at -12.2%. Take `COc1ccc(C2CC(O)C(C)C(c3ccc(OC)cc3)N2)cc1` (centres undefined): the displacement is 7.8%.

`CCc1ccccc1NC(=O)c1c(NC(=O)c2ccccc2Br)sc2c1CCC2`: the displacement is -4.1%. Turning to `CCC1=NN2C(=N)/C(=C/c3ccc(-c4ccc(C)c(Cl)c4)o3)C(=O)N=C2S1`, the displacement was 3.9%. With `O=C1NC(=O)N(c2ccc(Cl)cc2)C(=O)/C1=C/c1ccc(O)c(Br)c1` the figure was -8.4%. The value for `NC1=NC(=O)/C(=C/c2ccc(Br)cc2)S1` was 3.7%; that for `COc1ccc(N(Cc2ccc(C(=O)NC3CCCC3)cc2)S(=O)(=O)c2ccccc2)cc1` was -14.5%; that for `O=C(Nc1ccc(F)cc1)c1ccco1` was 12.9%. Consider `CC(C)c1nnc(NC(=O)Nc2ccc(Cl)c(Cl)c2)s1`, for which the displacement came to 98.2%. The value for `COc1ccc(C2=C/C(=C/c3ccc(Cl)cc3)C(=O)O2)cc1` was -4.1%; that for `Cc1ccc(-n2cc(/C=c3\sc4nc5cc(C)c(C)cc5n4c3=O)cn2)cc1C` was -8.9%. With `CCOC(=O)c1ccc(N/C=C/C(=O)c2cccs2)cc1` the figure was 14.1%. Regarding `CS(=O)(=O)N(CC(=O)Nc1ccc(Cl)cc1)c1ccc(Br)cc1`, the displacement is 3.3%. As for `O=C(O)c1ccccc1C(=O)c1ccc(Cl)c(N2C(=O)CCC2=O)c1`, the displacement was -1.3%. On to `COc1cc(/C=C(/C#N)c2nc3ccccc3[nH]2)c([N+](=O)[O-])cc1OCCC(C)C`, for which the displacement is 69.6%. As for `CN(C)c1ccc(/C=N/Nc2cc(N3CCOCC3)ncn2)cc1`, the displacement stood at -14.2%. Turning to `Cc1cc(Nc2ccc3c(c2)OCO3)n2c(nc3ccccc32)c1C#N`, the displacement stood at 135%.

In the case of `CC(=O)NC1=NC(=O)/C(=C/c2cc(Cl)ccc2OCc2c(F)cccc2Cl)S1`, the displacement was 112%. With `COc1cccc(OCCn2cc(C=C3C(=O)NC(=O)NC3=O)c3ccccc32)c1` the figure was 15.2%; with `Cc1ccc(-n2cc(C=C3C(=O)NC(=O)NC3=O)cn2)cc1C`, 110%. For `COc1ccc(CCNC(=O)C2CN(S(=O)(=O)c3ccccc3)CCN2S(=O)(=O)c2ccccc2)cc1OC` (centres undefined), the displacement worked out at -2.8%. On to `CCOC(=O)C1=C(O)/C(=C/c2ccc(Cl)cc2)SC1=Nc1ccc(C)cc1`, for which the displacement is 5.9%.

As to `CCO/C=C1\C(=O)N(CC)c2ccccc21`, the displacement came to 19.1%. The value for `COc1ccc(/C=C/C(=O)/C=C/c2ccc(N(C)C)cc2)cc1` was -3%; that for `CCOC(=O)NC12CC3CC(C1)CC(C(F)(F)F)(C3)C2` was 3.2%. With `COc1ccc(/C=C/C(=O)O)cc1S(=O)(=O)NCc1ccccc1` the figure was 7.2%. On to `O=C1CNC(=O)c2c(ncn2Cc2ccccc2)N1`, for which the displacement is -13.2%.

In the case of `CNc1cc([N+](=O)[O-])ccc1N/C=C\C(=O)c1ccc2ccccc2c1`, the displacement is 14.1%.

Turning to `Cc1c(NC(=O)/C=C/c2cccc([N+](=O)[O-])c2)cccc1-c1nc2ncccc2o1`, the displacement stood at 74.8%. Regarding `COc1ccc(N2C(=O)NC(=O)/C(=C\c3cc(C)n(-c4ccc(N5CCOCC5)cc4)c3C)C2=O)cc1`, the displacement was 15.9%.

`O=C1C2ON(c3ccc(Cl)cc3)C(c3cccs3)C2C(=O)N1c1cccc(C(F)(F)F)c1` (centres undefined): the displacement amounted to -18.1%. With `CC(=O)Oc1ccc(C(=O)N2c3ccccc3Sc3ccccc32)cc1` the figure was -7.2%; with `O=c1[nH]c(=O)n(-c2cccc(Br)c2)c(O)c1/C=C1\C=Nc2ccccc21`, 33.4%. As to `Cc1ccc(-c2csc(N)c2C(=O)OC(C)C)cc1`, the displacement came to -1.9%. With `O=C(Nc1cc([N+](=O)[O-])ccc1Cl)c1cc(-c2ccc(Cl)cc2)nc2ccccc12` the figure was 13.6%. For the compound `O=C(NCCCn1ccnc1)c1ccccc1Br`, the displacement was -8.7%. The value for `CCOC(=O)c1c(NC(C)=O)sc(I)c1-c1ccccc1` was 0.8%; that for `CC(Oc1ccc2oc(-c3ccccc3)c(C(=O)O)c2c1)C(=O)O` (centres undefined) was 59.2%. As for `CCC(=O)N1CCN(c2nc3ccc([N+](=O)[O-])cc3s2)CC1`, the displacement is -8.8%. With `COc1ccc(/C=N\N2CCN(c3ccccc3)CC2)cc1`, the displacement was found to be -0.3%. With `Cc1ccccc1C(=O)N1CCN(c2nc3ccc([N+](=O)[O-])cc3s2)CC1` the figure was 161%. Consider `CCOc1cc([N+](=O)[O-])cc(/C=C2/SC(=S)NC2=O)c1O`, for which the displacement was 14%. The value for `Cc1cccn2c(=O)c(C=O)c(N3CCCCC3)nc12` was 3.9%. `COC(=O)C1=C(C)N(c2cc(C)cc(C)c2)/C(=C/c2ccco2)C1=O`: the displacement stood at 99.6%. Take `O=C(NC(=S)Nc1ccc(-c2nc3ccccc3o2)cc1)c1ccco1`: the displacement was 11.6%. As for `NC1=NC(=O)/C(=C\c2ccccc2Cl)S1`, the displacement was 13.2%.

For the compound `CC(C)(C)/C(O)=C/c1nc2cc([N+](=O)[O-])ccc2[nH]c1=O`, the displacement stood at 0.3%.

Regarding `COc1cc(/C=C2/C(=O)NC(=S)N(c3ccccc3)C2=O)ccc1OCc1ccc([N+](=O)[O-])cc1`, the displacement is 4%. With `CCN(CC)c1ccc(NC(=O)c2cncc(Br)c2)cc1` the figure was 84.2%; with `O=C(C1CCCCC1)N1CCN=C1c1ccccc1`, -1%; with `N#C/C(=C/c1ccc(Cl)cc1)C(=O)Nc1ccc(O)cc1`, 7.1%. The value for `O=[N+]([O-])c1ccccc1-c1ccc(/C=C/c2ccc3ccccc3n2)o1` was 97.9%. The value for `O=C(Nc1ccc(-c2nc3ccccc3c(=O)o2)cc1)c1cccc([N+](=O)[O-])c1` was -5.5%. On to `CC(C)(C)C1(O)CC(C(F)(F)F)=NN1C(=O)COc1ccccc1` (centres undefined), for which the displacement was -7.4%. The value for `COc1ccccc1/C=c1\sc2nc(-c3ccc(C)cc3)nn2c1=O` was 61.7%.
